Pf growth 48h: Primary qHTS for delayed death inhibitors of the malarial parasite plastid, 48 hour incubation; P. falciparum luciferase growth in erythrocytes, 48 h; Potency, µM (highest dose often 28.7 µM), for inactives: top-dose activity change, negative = inhibition, actives largely listed as inhibitors; 310,000 compounds, 5.9% hits; AID 504832, 2011
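Growth was read as firefly luciferase luminescence after a 48 h, 37 C, 5% CO2 exposure of compounds to reporter-bearing P. falciparum cultures (0.1% parasitemia, 2% hematocrit final) in Albumax-supplemented RPMI 1640.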
HCV inhibitor: qHTS Assay for Inhibitors of Hepatitis C Virus (HCV). Huh7.5.1 HCVcc-Cre infection, luciferase reporter, 44 h. 340,000 compounds, 3.4% hits. Potency, µM (titrated, usually from 41.8 µM), without a hit: at the top dose activity change, negative = inhibition, usual class: inhibitors
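Infectious HCV cell culture screen: compound-treated cells (1,000/well, pre-plated 4 h) are infected with HCVcc-Cre at roughly 0.5 moi and grown 44 h. Infection is quantified by luciferase signal after 15 min substrate incubation at room temperature.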
Pf growth 96h: Primary qHTS for delayed death inhibitors of the malarial parasite plastid, 96 hour incubation | P. falciparum luciferase reporter growth, 96 h | Potency, µM (series often up to 28.7 µM), without a hit: at the highest dose activity change, negative = inhibition, most hits filed as inhibitors | 320,000 compounds, 6.9% hits
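Compounds incubated with erythrocytes infected by luciferase-expressing P. falciparum (2% hematocrit, 0.05% parasitemia final) for 96 hours, 37 C in 5% CO2. Growth inhibition scored as decreased luciferase luminescence.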
AMA1 RON2 block: qHTS for Inhibitors of AMA1-RON; Towards Development of Antimalarial Drug Lead: Primary Screen | AlphaScreen AMA1-biotinylated RON2 peptide binding | 360,000 compounds, 0.2% hits | AID 720542, 2013 | Potency, µM (highest dose often 58.2 µM), inactives show at the top dose activity change, negative = inhibition, usual class: inhibitors | Plasmodium falciparum AMA1 (3D7) - RON2 peptide interaction;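 note: 0% = vehicle wells and -100% = peptide control; nearly all actives have a fitted effect of over 45% in size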
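AMA1 (3D7) with his tag at 25 nM final met compounds first, then biotinylated RON2 peptide at 25 nM; detection used donor plus acceptor beads, 10 µg/mL apiece, read by AlphaScreen after 30 min at room temperature.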
* marks the source's active call; other numbers are inactive results; ? = inconclusive; nt = no result given; [ ] = dose if it differs, or a comment. Shown are actives, neighbours in structure and some others; about 11% of the full set was active somewhere. Calls come from the whole dose curve; as a rule, active = well fitted curve in the direction sought with a large enough effect; inconclusive = small, poorly fitted or top-dose-only effect, or another doubt; inactive = no such curve, though single readings can be large; an effect the other way counts as inactive or inconclusive. Unless noted, % is set by controls: 0 for no effect and ±100 for the full control effect; potency is the fitted concentration of half-maximal effect.

SMILES	Pf growth 48h	HCV inhibitor	Pf growth 96h	AMA1 RON2 block
Cc1onc(-c2c(Cl)cccc2Cl)c1COC(=O)c1ccc(Cl)cc1	?	?	13µM*	8%
Cc1ccc(NC(=O)c2cc(C(=O)c3cc(Cl)ccc3O)cn(-c3ccc(C)cc3)c2=O)cc1	0.33µM*	?	0.19µM*	-16%
CC(=O)CSc1ncnc2sc3c(c12)CCC(C)C3 (stereo not given)	-15%[1.15 µM]	?	-6%	53%
O=C(CN1CCCCC1)Nc1cccc2c1OCO2	0%	-1%	nt	5%
Cc1cc[n+](C2=C([O-])c3ccccc3C(=O)/C2=N\S(=O)(=O)c2cccs2)cc1C	2.6µM*	11µM*	3.3µM*	-8%
NNc1nc(Nc2ccccc2)nc(N2CCCCC2)n1	?	?	nt	6%
CN(C)CCCNc1cc(C(C)(C)C)nc2c(-c3ccc(Cl)cc3)cnn12	?	10µM*	?	44%
CN(C)c1ccc(N=Nc2ccc(S(N)(=O)=O)cc2)cc1	51%	22%	-25%	-17%
O=C(NC1CCN(S(=O)(=O)c2ccccc2)CC1)c1ccc(F)cc1	6%	7%	?	-4%
c1cncc(N=c2scc(-c3cccc4ccccc34)n2CCCn2ccnc2)c1	9.3µM*	?	9.3µM*	11%[2.32 µM]
Cc1ccc(S(=O)(=O)Nc2c(C)[nH]c(=O)[nH]c2=O)cc1C	-1%	-1%	2.6µM*	-2%
CC(C)C[C@H]1CN(CCCC[C@H]2CNC(=O)C(=O)N2CCc2ccccc2)C(=O)C(=O)N1CCC1CCCCC1	nt	nt	nt	6%
C=Cn1c(C(=O)O)cc(CC)c1-c1ccccc1	8%	12%	1.5µM*	-11%
COc1ccc(OC)c(S(=O)(=O)N2CCC(C(=O)NCCC3=CCCCC3)CC2)c1	13µM*	-13%	-19%	38%
O=C(NCC(=O)N1CCN(c2ccccc2)CC1)c1ccc(Cl)cc1	-5%	0%	3%	-8%
Cc1nc(N2CCN(C(=O)c3cccs3)CC2)c2c3c(sc2n1)CCCC3	?	11µM*	23%	-4%
Cc1cccc(C(=O)NCC(c2ccc(F)cc2)N2CCOCC2)c1 (stereo not given)	22%	18%	5%	7%
CCc1ccc(NC(=S)NC2CCN(Cc3ccccc3)CC2)cc1	0%	?	0%	-7%
O=C(CSc1nnc(CNC(=O)c2c(F)cccc2Cl)o1)c1ccccc1	-7%	-11%	9.3µM*	12%
CCCN(CC(=O)Nc1ccccc1C)C(=O)/C=C/c1ccc(S(=O)(=O)N2CCCCCC2)cc1	13µM*	?	?	-13%
Cc1c(N(C(=O)CNC(=O)c2ccccc2)C2(C(=O)NC3CCCC3)CCCCC2)c(=O)n(-c2ccccc2)n1C	3.7µM*	13%	?	0%
N#Cc1cc([N+](=O)[O-])c(-n2nnc3ccccc32)c([N+](=O)[O-])c1	74%	-14%	134%	5%
CC(C)Nc1nnc(SCC(=O)c2c(N)n(Cc3ccccc3)c(=O)n(C)c2=O)s1	?	-1%	9.3µM*	11%
Cc1ccc(CN2C(=O)C(C)Sc3ccc(C#N)cc32)cc1 (stereo not given)	nt	nt	nt	12%
O=C(c1ccccc1)C(C(=O)N1CCCCC1)n1ccccc1=O (stereo not given)	12%	3%	51%	-6%
SMILES	Pf growth 48h	HCV inhibitor	Pf growth 96h	AMA1 RON2 block
CN(C)c1ccc(N=Cc2cccn2C)cc1	3%	?	?	22µM*
COc1cc2nc(N3CCN(C(=O)[C@@H]4COc5ccccc5O4)CC3)nc(N)c2cc1OC	15µM*	nt	13µM*	nt
O=C(O)CCC(=O)N1N=C(c2ccc(Br)cc2)CC1c1ccc(Br)cc1 (stereo not given)	0%	-1%	?	-9%
COc1cccc(N2CCN(Cc3nc4scc(-c5ccccc5)c4c(=O)[nH]3)CC2)c1	-10%	13µM*	?	25%[2.32 µM]
CC(C)[C@H](NC(=O)c1ccccc1)C(=O)Nc1cccc(S(=O)(=O)N2CCOCC2)c1	?	6%	?	-1%
Cn1c(NC(=O)c2ccccc2NC(=O)C(C)(C)C)nc2ccccc21	?	7.1µM*	?	126%
COC(=O)c1c(NC(=O)c2ccc(C)o2)sc2c1CCCCC2	85%	11µM*	49%	12%
COc1ccccc1N(CC(=O)Nc1ccccc1C(=O)NCC(C)C)S(C)(=O)=O	8.3µM*	-5%	nt	1%
CCN(CC)CCNc1ncnc2c1sc1nc(N3CCOCC3)c3c(c12)CC(C)(C)SC3	?	11%	5.2µM*	13%
COc1ccccc1NC(=O)C(=O)N/N=C(\C)CC(=O)Nc1ccccc1C(F)(F)F	?	-4%	17%	75%
Cc1ccc2c(c1)nnn2C1CCN(CC(=O)Nc2ccccc2N2CCOCC2)CC1	2.1µM*	?	37%	0%
CC1(C)N([O-])C(c2cccs2)=C[N+]1=O	2%	11%	10µM*	-4%
CNC(=O)CCn1nc(-c2ccccc2)c2ccccc2c1=O	27%	2%	15µM*	-15%
OC[C@@H]1CN(Cc2ccco2)C[C@H](n2cnc3c(NC4CC4)ncnc32)O1	nt	nt	nt	3%
O=C(NCCc1ccc(Cl)cc1)C1CCN(S(=O)(=O)c2ccc(-n3cnnn3)cc2)CC1	?	-11%	?	15%
COc1ccc(C(=O)N/N=C(\c2ccccc2)c2ccccn2)cc1	2.6µM*	2.8µM*	3.7µM*	27%
CCn1cnc2sc(C(=O)Oc3cccc(C)c3)c(C)c2c1=O	146%	1.4µM*	?	0%
CCCN(CCC)CC(=O)Nc1cccc2c1OCO2	2%	?	12µM*	7%
Cc1ccc(S(=O)(=O)c2nnn3c2nc(N2CCOCC2)c2ccccc23)c(C)c1	?	?	14%	?
CCOC(=O)c1cnc2cc(F)c(F)cc2c1N1CCOCC1	-5%	-22%	-1%	-2%
O=C(COc1ccccc1Cl)Nc1nc(-c2ccncc2)cs1	nt	22µM*	nt	-2%
CN(CC(=O)Nc1ccc(Cl)cc1)C(=O)CNC(=O)c1cccs1	-25%	?	-16%	6%
CCn1c(SCC(=O)Nc2ccc(C)cc2)nnc1-c1ccc(O)cc1	?	-26%	2.6µM*	27%
COC(=O)c1cccc(CC2(C)C(=O)Nc3ccc(OC(F)(F)F)cc32)c1 (stereo not given)	nt	nt	nt	4%

Assay outcomes from PubChem BioAssay.
